Among all 2,500 compounds or so, about 2,100 (84%) were called active.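 How the source made its calls: active means toxic compounds, whose cell viability fell below 70% of untreated control cells; inactive means the rest.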 The set was probably picked from earlier hits. Not all results are given here. Measured potencies and affinities stand elsewhere.
Experiment: HEp-2 cell cytotoxicity, dose response, cytotoxicity control for RSV inhibitor project, HTS (AID 2410);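 further: cells exposed to compound for six days before readout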
Conditions: HEp-2 viability, luminescence, cytotoxicity counter-screen; series mostly up to 50 µM

SMILES	outcome
CC1CCCN(C(=O)CCNS(=O)(=O)c2ccc(Br)cc2)C1 (configuration not stated)	inactive
c1coc(-c2nn3c(Cn4nnc5ccccc54)nnc3s2)c1	inactive
c1ccc(-c2nn3c(Cn4nnc5ccccc54)nnc3s2)cc1	inactive
Cc1c(Cc2ccccc2)c(=O)oc2cc(O)cc(O)c12	inactive
CCOC(=O)Cc1c(C)c2ccc(N(CC)CC)cc2oc1=O	inactive
CNc1oc(/C=C/c2cccc(OC)c2)nc1C#N	inactive
N#Cc1c(N2CCOCC2)nsc1-c1ccc(C(F)(F)F)cc1	inactive
Cc1ccc(-c2nc3cc(N)ccc3o2)cc1Br	inactive
COC(=O)c1sccc1NC(=O)c1ccccc1F	inactive
O=C(NCCN1CCN(C(=O)C(c2ccccc2)c2ccccc2)CC1)C(=O)Nc1ccccc1	inactive
COc1cc(N)c(Cl)cc1NC(=O)c1ccccc1	inactive
Cc1nn2c(N)c(C#N)cnc2c1-c1ccccc1	inactive
Cc1ccc(Nc2nc(N)c([N+](=O)[O-])c(N3CCOCC3)n2)cc1C	inactive
C[C@@H]1CN(C(=O)c2nc3ccc(Cl)cn3c2CN2CCc3sccc3C2)C[C@H](C)O1	inactive
CN(CC(=O)NCc1ccc(F)cc1)S(=O)(=O)c1cccc2nsnc12	inactive
CCN(c1ccccc1)S(=O)(=O)c1ccc(Cl)c(NC(=O)c2ccc(=O)[nH]n2)c1	inactive
CSc1ncc(Cl)c(C(=O)Nc2ccccc2Br)n1	inactive
C/C(N)=C(/C#N)C(=O)COC(=O)c1ccncc1	inactive
C=CCC1(C#N)C(=S)NC(C)=C(C(=O)OCC)C1c1ccccc1 (configuration not stated)	inactive
CNC(=S)N/N=C(\C)c1ccc(-n2ccnc2)cc1	inactive
Cc1ccc(-n2c(-c3cccnc3)n[nH]c2=S)c(C)c1	inactive
COc1cc(-c2nc3c(c(C)nn3-c3ccccc3)c3cc(OC)c(OC)cc23)ccc1O	inactive
COc1ccc(/C=C/C(=O)NCc2nc3ccccc3[nH]2)cc1OC	inactive

SMILES	outcome
CC(C(=O)NCCc1ccc(Cl)cc1)n1c(=O)c2cccn2c2cccnc21 (configuration not stated)	inactive
O=[N+]([O-])c1ccc(N/N=C/c2cccnc2)cc1	inactive
COc1ccc(C2Nc3cc(OC)ccc3-n3cccc32)cc1 (configuration not stated)	inactive
COc1ccc(-c2cc(C(=O)Nc3nc4c(C)cccc4s3)c3ccccc3n2)cc1OC	inactive
CCCNC(=O)N1CCN(c2nc(C(C)C)c3c(c2C#N)CC(C)(C)OC3)CC1	inactive
Cc1cccc2nc(COc3ccc(Cl)c4cccnc34)cn12	inactive
O=C1[C@H]2[C@@H](c3ccc(Cl)cc3)N3C(=O)N(c4cccc(Br)c4)C(=O)[C@@]3(Cc3ccc(Cl)cc3)[C@H]2C(=O)N1C1CCCCC1	inactive
CC(C)(C)N1C(=O)[C@H]2[C@@H](c3ccc(Br)cc3)N3C(=O)N(c4cccc(Cl)c4)C(=O)[C@@]3(Cc3ccccc3)[C@H]2C1=O	inactive
O=C1[C@H]2[C@@H](c3ccc(F)cc3)N3C(=O)N(c4ccc(Br)cc4)C(=O)[C@@]3(Cc3ccc(Cl)cc3)[C@H]2C(=O)N1C1CCCCC1	inactive
O=c1c2ccccc2oc2ccc(-c3ccc4[nH]ccc4c3)cc12	inactive
COc1ccc2oc(-c3ccco3)cc(=O)c2c1	inactive
O=C1C2CCCN2c2ccc(S(=O)(=O)N3CCOCC3)cc2N1Cc1ccccc1F (configuration not stated)	inactive
O=C(c1ccc(F)cc1)N1CCN2C(=O)c3ccccc3C12c1ccccc1 (configuration not stated)	inactive
Nc1ccc(Cl)c[n+]1Cc1cccc2cccnc12	inactive
N#C/C(=C\c1ccncc1)c1nc2c(s1)CCCC2	inactive
COc1ccc2ccc(=O)oc2c1	inactive
Cc1c(CC(=O)N2CCN(C(=O)C3COc4ccccc4O3)CC2)c(=O)oc2cc(O)cc(O)c12 (configuration not stated)	inactive
Cc1cc(S(=O)(=O)N2CCCC2)ccc1OCC(=O)Nc1ccccc1	inactive
CC(=O)c1ccc2c(ccc3ccccc32)c1	inactive
COCCCNC(=O)c1ccc(Cn2c(=O)c3ccccc3n(Cc3ccc(C)cc3)c2=O)cc1	inactive
CC(=O)c1c(C)nc(-c2ccc(Cl)cc2)nc1N=CN(C)C	inactive
O=C1c2ccccc2C(Nc2cccnc2)N1Cc1ccc2c(c1)OCO2 (configuration not stated)	inactive
Cc1ccc2[nH]c(=O)c(COC(=O)c3ccccn3)cc2c1	inactive

SMILES	outcome
COc1ccc(NC(=O)C2(c3ccc(NC(=O)c4ccc(OC)cc4)cc3)CCCC2)cc1	inactive
Nc1nnnn1/N=C/c1ccc(O)cc1	inactive
COCCn1c(-c2ccc(Cl)cc2Cl)nc2c(c(=O)c3ccccc3n2C)c1=O	inactive
CCCCCC(=O)Nc1nc(C)c(-c2csc(Nc3cc(Cl)ccc3OC)n2)s1	inactive
O=C(NC(C(=O)N/N=C/c1cccnc1)c1n[nH]c(=O)c2ccccc12)c1ccccc1 (configuration not stated)	inactive
O=C(NCCSCc1c(F)cccc1Cl)Nc1ccccc1	inactive
Cc1nc2cc(Cl)c(Cl)cc2n1-c1ccccn1	inactive
Cc1ccc([N+](=O)[O-])cc1S(=O)(=O)Nc1cccc(-c2ccc(N3CCOCC3)nn2)c1	inactive
Cc1c(-c2nc(N)nc(Nc3ccc(F)cc3)n2)oc2ccccc12	inactive
COC(=O)c1ccc(Nc2nnc(-c3ccc(C)c(S(=O)(=O)NCC4CCCO4)c3)c3ccccc23)cc1 (configuration not stated)	inactive
O=C(CSc1nc2ccccc2c2nc3ccccc3n12)NCc1ccco1	inactive
CCCc1cc(-n2cnc3ccccc32)n2c(nc3ccccc32)c1C#N	inactive
Cc1ccc2cc3cc(C(=O)N4CCCCCC4)oc3nc2c1	inactive
Cc1sc(=NC(=O)c2ccco2)n(C)c1-c1ccc(Cl)cc1	inactive
Cn1cc(C(N)=O)c2ccccc21	inactive
Cc1ccc(C)c(NC(=O)CSc2nc3c(oc4ccccc43)c(=O)n2-c2ccccc2)c1	inactive
O=C(Nc1ccon1)c1sc2cc(F)ccc2c1Cl	inactive
Cc1ccc(/C=N\NC(=O)C2CN(S(=O)(=O)c3ccccc3)CCN2S(=O)(=O)c2ccccc2)cc1 (configuration not stated)	inactive
C/C(N)=C(/C#N)C(=O)CSc1ncnc2ccccc12	inactive
C/C(N)=C(/C#N)C(=O)CSc1cc(C)c2cc(C)cc(C)c2n1	inactive
COc1ccc(CN2C(=O)c3cccnc3C2Nc2ccc(OC)c(Cl)c2)cc1 (configuration not stated)	inactive
